Drawing on PubChem BioAssay (NCI), this text covers growth for 8 compounds.

Compounds without any hit were thinned out: in the full panel of roughly 83,000, 20% have a hit.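 The endpoint reported here, percent growth, reads 100 for growth as untreated, 0 for no net growth and -100 for all cells dead.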 A number with no mark means an inactive call. Calls of active or inactive are those of the source. The calls were made as follows: active = growth percent below 10; inactive = the rest.

Common to all, as to assay: NCI-60 one-dose screen, 48 h (100 = growth as untreated, 0 = no growth, -100 = all killed)
Common to all, as to conditions: 10 µM unless noted

The subject of test [1] is DU-145 prostate.
Test [2] relates to K-562 leukemia.
The test system of test [3] is MALME-3M melanoma.
The test system of test [4] is MDA-MB-231 breast.
Test [5] deals with RXF 393 renal.
The subject of test [6] is SF-268 CNS.
Test [7] deals with SF-295 CNS.
Test [8] has as its system SF-539 CNS.
For test [9], the system named is UACC-257 melanoma.
Test [10] has as its system M14 melanoma.
The subject of test [11] is HCT-15 colon.
The subject of test [12] is HT29 colon.
Test [13] has as its system SNB-75 CNS.
Test [14] has as its system SNB-19 CNS.
The subject of test [15] is U251 CNS.
The subject of test [16] is PC-3 prostate.
In test [17] the test system is SK-MEL-5 melanoma.
Test [18] relates to UACC-62 melanoma.
Test [19] relates to LOX IMVI melanoma.
In test [20] the test system is SK-MEL-28 melanoma.

Take `NS(=O)(=O)c1ccc(Nc2nc(SCC(=O)c3ccc(F)cc3)nc3ccccc23)cc1`: the growth in [1] was 52.9%; in [2], 24.1%; in test [3], 31.7%; in [4], 51.7%; in [5] it was 63.5%; in [6], 46.8%. In addition, the growth in test [7] was 59.9%; in test [8], 53.2%; in test [9], 77.9%; in test [10], 56%; in test [11], 24.9%; in test [12], 63.3%. The growth in [13] was 43.5%; in [14], 54.8%; in [15] it was 47.2%; in test [16], 43.1%; in test [17] it was 18.6%; in test [18], 26.4%. For the same compound, the growth in [19] is 20.7%; in test [20], 55.6%.

In the case of `CC1CCc2c(sc3nc(SCC(=O)c4cccc(Br)c4)n(-c4ccccc4)c(=O)c23)C1` (stereo not given), the growth is 20.3% in [1]; 43.3% in test [2]; 97.5% in test [3]; 32.3% in test [4]; 90.9% in [5]; 64.9% in test [6]. Further, the growth in test [7] was 47.2%; in test [8], 18.3%; in test [9], 91.1%; in [10], 55.4%; in test [11] it was 41%; in test [12] it was 21.6%. Moreover, the growth in test [13] is 54.9%; in [14], 64.8%; in test [15], -25.5% (active); in [16], 56.6%; in test [17], 66%; in [18], 89.8%. In addition, the growth is 45.2% in test [19] and 73.5% in test [20].

In the case of `CCCCCCCOc1ccc(S(=O)(=O)Nc2ccc(C)c(F)c2C(=O)O)cc1`, the growth in [1] was 104%; in [2] it was 88.4%; in test [3] it was 91.3%; in test [4], 96%; in [5], 114%; in test [6], 101%. Also, the growth is 89.3% in test [7]; 102% in test [8]; 102% in [9]; 96.4% in test [10]; 79.4% in test [11]; 121% in test [12]. Also, the growth in test [13] is 104%; in test [14] it was 89.4%; in test [15], 91.4%; in [16], 91%; in [17] it was 96.7%; in [18], 90.6%. Further, the growth in test [19] is 98.9%; in [20], 117%.

Turning to `COc1ccc(-c2nc3ccccc3n2CC(=O)N=Nc2c(O)[nH]c3ccc(OC)cc23)cc1`, the growth in test [1] is 3.7% (active); in test [2] it was 32.5%; in test [3], 30.6%; in test [4], 66.5%; in test [5], 10.6%; in test [6] it was 77.5%. The growth in test [7] was 104%; in test [8], -34.7% (active); in [9], 60.8%; in test [10] it was 64.5%; in test [11], 43.7%; in [12], 0.298% (active). Moreover, the growth in test [13] was 73%; in [14], 95.1%; in [15], 96.6%; in [16], 64.8%; in test [17] it was 22.9%; in [18] it was 81.6%. Besides, the figures for the growth in test [19] and in test [20] were 56.8% and 81.2%, respectively.

Regarding `COC(=O)c1cc(C(=O)CBr)n2c1ccc1c3ccccc3ccc12`, the growth in test [1] was 69.3%; in [2], 43%; in test [3], 51.2%; in [4], 69.8%; in test [5], 67%; in test [6], 74.7%. The growth is 37.2% in test [7]; 43.6% in test [8]; 82.6% in test [9]; 69.5% in [10]; 39.3% in [11]; 44.6% in test [12]. Further, the growth in test [13] is 90.2%; in [14] it was 55.5%; in test [15] it was 39.4%; in test [16] it was 53.1%; in test [17], 53.4%; in test [18], 51.2%. Besides, the growth in test [19] is 31.9%; in test [20], 92.3%.

With `Nc1nc(-c2ccccc2)c(N=Nc2ccc(Cl)cc2Cl)s1`, the growth was 2.88% (active) in test [1]; -44.7% (active) in test [2]; -47.5% (active) in [3]; -89.5% (active) in test [4]; -69.7% (active) in test [5]; -46% (active) in test [6]. Besides, the growth in [7] was -90.5% (active); in test [8], -77.2% (active); in test [9], -2.45% (active); in test [10], -59.6% (active); in [11], -86% (active); in test [12], -60.4% (active). The growth in [13] is -36.5% (active); in test [14], -18.1% (active); in test [15] it was -10.7% (active); in [16], -1.78% (active); in [17], -99.2% (active); in test [18], -49.5% (active). The results for the growth in test [19] and in test [20] were -99.5% (active) and -55.8% (active), respectively.

As to `CC1=C(C(=O)Nc2ccccc2)C(c2cccc(Cl)c2Cl)n2c(nc3ccccc32)N1` (stereo not given), the growth was 71.1% in test [1]; 26.5% in test [2]; 71.4% in [3]; 71.4% in test [4]; 34.5% in test [5]; 42.5% in test [6]. Also, the growth was 47.1% in test [7]; 71.4% in [8]; 60.8% in [9]; 48.8% in test [10]; 35.5% in test [11]; 22.1% in test [12]. The growth in [13] is 47.2%; in test [14], 67.5%; in [15], 57.2%; in [16] it was 18.1%; in [17], 46.7%; in test [18], 46.7%. The results for the growth in [19] and in test [20] were 49.5% and 65.5%, respectively.

Take `CCC(=O)c1c2c(c3ccc4c5ccccc5ccc4n13)C(=O)c1ccccc1C2=O`: the growth was 20.3% in test [1]; 96.7% in test [2]; -87.5% (active) in test [3]; 83% in test [4]; 109% in test [5]; 95.4% in [6]. The growth in test [7] was 65.8%; in test [8], 77.8%; in test [9], 71.6%; in test [10] it was 24.6%; in test [11], 66.8%; in [12] it was 94.2%. The growth in test [13] was 113%; in test [14], 66.7%; in test [15], 90.4%; in test [16] it was 77.1%; in test [17], -23.6% (active); in [18] it was 54.9%. The growth in test [19] is 50.1%; in test [20] it was 76.4%.
